62 compounds from PubChem BioAssay AID504467 (National Center for Advancing Translational Sciences (NCATS), 2011) can be followed below.

Hit rate of the full screen: of about 330,000 compounds, about 7,700 (2.3%) were called active. Not shown: some 26% with an inconclusive outcome. Calls follow the shape of the dose curve; as a rule, active = well fitted inhibition curve with a large enough effect; inconclusive = small, poorly fitted or top-dose-only effect, or effect the other way; inactive = flat fitted curve, though single readings scatter. The entries come from a sample that favours actives as a whole. Where a call stands in place of a potency, no number is given.
Potency is read from the fitted curve at half-maximal effect.

The assay in a line: qHTS screen for small molecules that inhibit ELG1-dependent DNA repair in human embryonic kidney (HEK293T) cells expressing luciferase-tagged ELG1. Also: nearly all actives have a fitted effect of over 55% in size. The note with it: HEK293T ELG1-luciferase reporter, luminescence, 16 h, DNA damage induced by 5-fluorouridine; series mostly up to 46.1 µM. In short, it runs like this:
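In this reporter screen, reduction of luminescence relative to DMSO vehicle indicated activity. Compounds and 5-fluorouridine were added together to 2,000 cells per well, incubated for 16 hr at 37 °C, then developed with ONE-Glo.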
(In general: In qHTS, concentration-response curves come from the screen itself.)
`O=S1(=O)CCOC[C@H](CC2CCCCC2)N1Cc1ccc(F)cc1`: the Potency result is “inactive”.

In the case of `COc1ccc(C(=O)O)cc1S(=O)(=O)NC1CCN(Cc2ccccc2)CC1`, the Potency entry is “inactive”.

`CC(=O)Nc1ccc(NS(=O)(=O)c2ccc3c(c2)NC(=O)CC(=O)N3)cc1`: the Potency entry was “inactive”.

As to `CN1CCN(S(=O)(=O)c2ccc(N3CCN(c4ccccc4O)CC3)c([N+](=O)[O-])c2)CC1`, the Potency result was “inactive”.

As for `O=C(CN1C(=O)NC2(CCCCCCC2)C1=O)NCc1ccc(F)cc1`, the Potency entry is “inactive”.

Turning to `CN(CC(=O)Nc1ccc(C(N)=O)cc1)S(=O)(=O)c1ccc2c(c1)OCCO2`, the Potency entry was “inactive”.

For `O=C(NCCc1ccco1)C(=O)NCCC1CCCCN1S(=O)(=O)c1ccccc1` (configuration not stated), the Potency entry is “inactive”.

Take `O=C(CSc1ncnc2sccc12)NC1CCS(=O)(=O)C1` (configuration not stated): the Potency entry was “inactive”.

For the compound `O=C(c1ccc2nc(N3CCOCC3)sc2c1)N1CCN(c2ccc(Cl)cc2)CC1`, the Potency result was “inactive”.

For the compound `CCc1ccc2nc(N(CCCN(C)C)C(=O)c3ccc4c(c3)OCCO4)sc2c1`, the Potency entry is “inactive”.

As to `CCOC(=O)c1c(-c2ccc(-c3ccccc3)cc2)csc1NC(=O)CCC(=O)O`, the Potency result is “inactive”.

`COc1ccccc1/C=N\Nc1cc(C)nc(-n2nc(C)cc2C)n1`: the Potency is 23.1 µM (active).

For `COc1cccc(NC(=S)N(CCc2c(C)[nH]c3ccccc23)Cc2ccco2)c1`, the Potency is 20.6 µM (active).

`COc1ccc(C(C(=O)NC(C)(C)C)N(Cc2ccc(F)cc2)C(=O)CCC(=O)Nc2cc(C)on2)cc1` (configuration not stated): the Potency result was “inactive”.

As for `CCNC(=O)NC(=O)C(C)OC(=O)c1cc(S(=O)(=O)N2CCCCCC2)ccc1OC` (configuration not stated), the Potency was 23.1 µM (active).

In the case of `O=C(Nc1ccc(S(=O)(=O)N2CCCCC2)cc1)c1cnccn1`, the Potency result was “inactive”.

Consider `Cc1nn(CC(=O)N2CCCCC2)c(=O)c2nn(-c3ccccc3)c(C)c12`, for which the Potency entry is “inactive”.

As to `Cc1ccc(S(=O)(=O)N2[C@@H](c3cccc(Cl)c3)C(C(=O)O)=CC[C@H]2c2ccc(Cl)c(Cl)c2)cc1`, the Potency entry is “inactive”.

Take `COc1ccccc1N1CCN(S(=O)(=O)c2ccc3c(c2)NC(=O)CS3)CC1`: the Potency entry was “inactive”.

As to `CCNC(=O)NC(=O)C(C)OC(=O)C1CCN(S(=O)(=O)c2ccccc2F)CC1` (configuration not stated), the Potency result is “inactive”.

For the compound `CC(=O)c1ccc(S(=O)(=O)N2CCN(C(=O)/C=C/c3ccc4ccccc4n3)CC2)cc1`, the Potency is 20.6 µM (active).

Consider `O=C(CN1CCCCCC1)Nc1ccc(S(=O)(=O)N2CCCCC2)cc1`, for which the Potency entry is “inactive”.

Regarding `Cc1ccc(NC(=O)C/C(N)=N/O)cc1Cl`, the Potency result was “inactive”.

On to `O=C(OCC(=O)N1CCN(c2ccccc2)CC1)c1ccc([N+](=O)[O-])s1`, for which the Potency entry is “inactive”.

As to `O=C1[C@@H](c2ccccc2)[C@@H](c2ccccc2)N1c1cccnc1`, the Potency entry was “inactive”.

As for `CCN1C(=O)[C@@H]2[C@@H](c3ccc(-c4ccccc4)cc3)N3CCCC[C@@]3(C(=O)OC)[C@@H]2C1=O`, the Potency result is “inactive”.

As for `O=C(CSCC(=O)Nc1cccc([N+](=O)[O-])c1)Nc1ccccc1`, the Potency entry is “inactive”.

`O=C(c1cccc(F)c1)N1CCN(c2ccc([N+](=O)[O-])c(N3CCCCC3)c2)CC1`: the Potency entry was “inactive”.

On to `Brc1ccc2ncnc(NCc3cccnc3)c2c1`, for which the Potency is 8.2 µM (active).

For the compound `Cc1oc2c(c1C(=O)N1CCOCC1)C(=O)c1ccccc1C2=O`, the Potency was 4.61 µM (active).

Turning to `O=C(CCCN1C(=O)c2cccc3cccc(c23)C1=O)N1CCN(Cc2ccc3c(c2)OCO3)CC1`, the Potency was 2.31 µM (active).

Consider `COc1ccc(NC(=O)C2CCC(CNC(=O)[C@@H]3Cc4ccccc4CN3)CC2)cc1` (some centres not stated), for which the Potency result was “inactive”.

For the compound `CC1(C(=O)N/N=C/c2cc3c(cc2Br)OCO3)CC1(Br)Br` (configuration not stated), the Potency entry is “inactive”.

`O=C(CN1C(=O)NC2(CCCC2)C1=O)Nc1cc(C(F)(F)F)ccc1N1CCOCC1`: the Potency entry is “inactive”.

On to `Cc1cc2oc(=O)cc(CN3CCN(S(=O)(=O)c4cccs4)CC3)c2cc1C(C)C`, for which the Potency was 2.31 µM (active).

Take `COc1cc(-c2noc(C3CCCN(S(=O)(=O)c4cccc(Cl)c4)C3)n2)cc(OC)c1OC` (configuration not stated): the Potency was 20.6 µM (active).

With `O=C(CSc1nc2ccc(Nc3nc(N4CCOCC4)nc(N4CCOCC4)n3)cc2s1)NCc1ccco1`, the Potency is 2.59 µM (active).

As for `C=CCn1c(SCc2cc(C(=O)OC)c(C)o2)nnc1-c1ccncc1`, the Potency result was “inactive”.

In the case of `CCc1ccc2[nH]c(=O)c(Cc3ccccc3)c(O)c2c1`, the Potency result was “inactive”.

On to `COc1ccc(NC(=O)C(CC(C)C)NC(=O)C2CCC(C)CC2)cc1` (configuration not stated), for which the Potency result is “inactive”.

Turning to `CCOC(=O)c1ccc(Nc2cc(C)nc3nc(C)nn23)cc1`, the Potency result is “inactive”.

For `Cc1cc2occ(CC(=O)NNC(=O)c3ccccc3F)c2cc1C`, the Potency entry was “inactive”.

For `CCc1ccc(NC(=O)CSc2nc3ccccc3c(=O)n2CCN2CCOCC2)cc1`, the Potency was 23.1 µM (active).

Turning to `CCOc1ccc(NS(=O)(=O)c2ccc(C(=O)NC3CCN(Cc4ccccc4)CC3)cc2)cc1`, the Potency result was “inactive”.

For `CCCCOc1ccc(C(=O)NN2CCN(C)CC2)cc1`, the Potency entry was “inactive”.

Regarding `CC(C)CCn1c(CN(C)Cc2ccccc2)nc2c1c(=O)n(C)c(=O)n2C`, the Potency was 20.6 µM (active).

Turning to `COC(=O)[C@]1(S(=O)(=O)c2ccccc2)C[C@@H]2ON=C(c3ccc(OC)cc3)[C@@H]2C1`, the Potency entry was “inactive”.

As to `CCN(CC(=O)Nc1cc(Cl)ccc1C)C(=O)Cn1c(=O)cnc2ccccc21`, the Potency result is “inactive”.

With `COc1ccc(CC(=O)N[C@@H]2c3cc(OC)c(OC)cc3C[C@H]2OCc2ccccc2)cc1`, the Potency entry is “inactive”.

Take `Cc1cc(OCC(=O)NCC(O)c2ccccc2)c2c(C)c(C)c(=O)oc2c1` (configuration not stated): the Potency entry was “inactive”.

Consider `Cc1nn(-c2ccccc2)c(C)c1NC(=O)CCl`, for which the Potency entry is “inactive”.

Take `CC1C(=O)N(Cc2ccccc2)c2ccccc2N1C(=O)c1ccccc1` (configuration not stated): the Potency was 25.9 µM (active).

As for `CC1CC(C)CN(C(=O)COC(=O)c2ccc3ncsc3c2)C1` (configuration not stated), the Potency entry is “inactive”.

Regarding `CCn1c(=O)c2ccccc2n(CC(=O)N2CCCc3ccccc32)c1=O`, the Potency entry was “inactive”.

As to `C=CC[C@@H](CC(=O)N[C@@H](CO)Cc1ccccc1)C(=O)N[C@H](COC(=O)[C@H](CC=C)CC(=O)OC(C)(C)C)Cc1ccccc1`, the Potency result was “inactive”.

Consider `CCOC(=O)CNC(=O)CSc1ccc2nnc(-c3cccnc3)n2n1`, for which the Potency result is “inactive”.

Regarding `CCC/C(C)=N\Nc1nc2c(c(=O)n(C)c(=O)n2C)n1C`, the Potency result was “inactive”.

Take `CC(=O)Nc1nc(C)c(-c2csc(Nc3ccc(S(N)(=O)=O)cc3)n2)s1`: the Potency entry is “inactive”.

As to `COc1cccc(NC(=O)CCc2nnc3ccc(N4CCC(C)CC4)nn23)c1`, the Potency result is “inactive”.

In the case of `O=S(=O)(Nc1cc(Cl)ccc1N1CCOCC1)c1ccccc1Cl`, the Potency entry is “inactive”.

`O=C(NCCS(=O)(=O)N1CCN(c2ccccc2F)CC1)c1ccc(Br)o1`: the Potency result was “inactive”.

`O=C(O)c1ccccc1C(=O)Nc1nc(-c2ccccc2)cs1`: the Potency result is “inactive”.
